Assay results: PubChem BioAssay (Tox21)
Records with an inconclusive call do not appear. A call without a number means that no potency is given here. Activity calls are given as the source filed them. Calls come from the whole dose curve; as a rule, active = well fitted activation curve with a large enough effect in the repeat runs; inconclusive = weak or mixed curves; inactive = flat fitted curve, though single readings scatter.

Experiment: A CellTox Green Cytotoxicity Assay to monitor cytotoxicity in HEK293 cells - 8 hour (AID 1224884); note: nearly all actives have a fitted effect of over 35% in size
Details: CellTox Green fluorescence; series mostly up to 76.8 µM
Excerpt: National Center for Advancing Translational Sciences [NCATS]
NIH Chemical Genomics Center [NCGC]
U.S. Environmental Protection Agency [EPA]
National Institutes of Environmental Health Sciences [NIEHS]
National Toxicology Program [NTP]
Cell-based models are critical for drug discovery. Determining the natural cytotoxic effects resulting from test compounds is an essential research activity. A CellTox Green Cytotoxicity Assay to monitor cytotoxicity in real time of continues cell culture during 40 hours of the compound treatment was used to screen Tox21 10K library compounds in Hek293 cells. CellTox Green Cytotoxicity Assay is a nonlytic, homogeneous, biofluorescent method to measure cytotoxicity in cell culture after experimental manipulation. The assay system uses a proprietary asymmetric cyanine dye that is excluded from viable cells but preferentially stains the dead cell's DNA. […] Viable cells produce no appreciable increases in fluorescence. Therefore, the fluorescence signal produced by the binding interaction with dead cell DNA is proportional to cytotoxicity.
The mixture of Hek293 cell suspension and reagents were dispensed at 600cells/6 ul/well in 1536-well tissue culture treated black solid bottom plates using a Multidrop dispenser. After the assay plates were incubated at a 37 C/5% CO2 incubator for 5 hours, 23 nL of compounds dissolved in DMSO, positive and negative controls was transferred to the assay plate by a pintool work station. The plates were incubated at 37 C for 40 hours. The fluorescence intensity were measured at 0h, 8h, 16h, 24h, 32h and 40h time points using ViewLux plate reader during compound treatment.
Potency is the fitted concentration of half-maximal effect.

Question: Which Potency does the source give for `O=c1c(O)c(-c2ccc(O)cc2)oc2cc(O)cc(O)c12` here?
Answer: Its Potency is “inactive”.

Question: Which Potency does the source give for `CC(=O)OCC[N+](C)(C)C` here?
Answer: Its Potency is “inactive”.

Question: Which Potency does the source give for `COc1cc(C(=O)NCCCCCC(=O)O)cc(OC)c1OC` here?
Answer: The Potency was “inactive”.

Question: Which Potency does the source give for `CCCCCCCCOc1ccc(C(=O)O)cc1` here?
Answer: Its Potency is “inactive”.

Question: Which Potency does the source give for `CC(C)=CCC/C(C)=C/CC/C(C)=C/C(=O)OCC(=O)[C@@]1(O)CC[C@H]2[C@@H]3CCC4=CC(=O)C=C[C@]4(C)[C@H]3[C@@H](O)C[C@@]21C` here?
Answer: The Potency was “inactive”.

Question: Which Potency does the source give for `CC1(C)[C@@H](OC(=O)CCC(=O)O)CC[C@]2(C)[C@H]3C(=O)C=C4[C@@H]5C[C@@](C)(C(=O)O)CC[C@]5(C)CC[C@@]4(C)[C@]3(C)CC[C@@H]12` here?
Answer: The Potency was “inactive”.

Question: For `CC(CCC(=O)O)C(=O)O` (stereo not given), which Potency is on record?
Answer: The Potency was “inactive”.

Question: Which Potency does the source give for `CC(C)=CCC1C(=O)N(c2ccccc2)N(c2ccccc2)C1=O` here?
Answer: Its Potency is “inactive”.

Question: Which Potency does the source give for `CC(C)=CCC/C(C)=C/CC/C(C)=C/CCC(=O)OC/C=C(\C)CCC=C(C)C` here?
Answer: Its Potency is “inactive”.

Question: For `CC(=O)Oc1ccc([N+](=O)[O-])cc1CCl`, which Potency is on record?
Answer: Its Potency is “inactive”.

Question: With `C=CC(C)(CCC=C(C)C)OC(=O)CC(C)C` (stereo not given) as the compound, how does the Potency read?
Answer: The Potency was “inactive”.

Question: Which Potency does the source give for `CC(C)C(O)(c1ccc(OC(F)(F)F)cc1)c1cncnc1` (stereo not given) here?
Answer: Its Potency is “inactive”.

Question: With `CC(=O)Nc1ccc(C)cc1C` as the compound, how does the Potency read?
Answer: The Potency was “inactive”.

Question: Which Potency does the source give for `Brc1cc(Br)c(Oc2cc(Br)c(Br)cc2Br)cc1Br` here?
Answer: Its Potency is “inactive”.

Question: With `O=Cc1c2ccccc2c(Cl)c2ccccc12` as the compound, how does the Potency read?
Answer: The Potency was “inactive”.

Question: For `COc1ncnc(NS(=O)(=O)c2ccc(N)cc2)c1OC`, which Potency is on record?
Answer: Its Potency is “inactive”.

Question: With `CCCCCC#CC(=O)OC` as the compound, how does the Potency read?
Answer: The Potency was “inactive”.

Question: Which Potency does the source give for `COc1ccccc1N1CCN(CC(O)COc2cccc3ccccc23)CC1` (stereo not given) here?
Answer: Its Potency is “inactive”.

Question: Which Potency does the source give for `CCCCN1CCCC1C(=O)Nc1c(C)cc(C)cc1C` (stereo not given) here?
Answer: The Potency was 15.1 µM (active).

Question: With `CC1(CN2CCC(n3c(=O)[nH]c4ccccc43)CC2)OCc2ccccc2-n2cccc21` (stereo not given) as the compound, how does the Potency read?
Answer: The Potency was “inactive”.

Question: With `COc1ccccc1Oc1c(NS(=O)(=O)c2ccc(C(C)(C)C)cc2)nc(-c2ncccn2)nc1OCCO` as the compound, how does the Potency read?
Answer: Its Potency is “inactive”.

Question: With `O=C(O)C[C@H](NC(=O)OCc1ccccc1)C(=O)O` as the compound, how does the Potency read?
Answer: Its Potency is “inactive”.

Question: Which Potency does the source give for `C=CCc1ccccc1OCC(O)CNC(C)C` (stereo not given) here?
Answer: The Potency was “inactive”.

Question: For `OC(CCN1CCCC1)(c1ccccc1)C1CCCCC1` (stereo not given), which Potency is on record?
Answer: The Potency was “inactive”.

Question: For `OC[C@H]1O[C@@H](n2cnc3c(=S)nc[nH]c32)[C@H](O)[C@@H]1O`, which Potency is on record?
Answer: Its Potency is “inactive”.

Question: For `Clc1cc(Cl)nc(Cl)n1`, which Potency is on record?
Answer: The Potency was “inactive”.

Question: Which Potency does the source give for `O=C(Nc1cccc2c(=O)cc(-c3nn[nH]n3)oc12)c1ccc(OCCCCc2ccccc2)cc1` here?
Answer: Its Potency is “inactive”.

Question: With `Oc1c(I)cc(I)c2cccnc12` as the compound, how does the Potency read?
Answer: The Potency was “inactive”.

Question: Which Potency does the source give for `CCCCN(CCCC)C(C(N)=O)c1ccc(OC)cc1` (stereo not given) here?
Answer: Its Potency is “inactive”.

Question: With `O=C(Cn1ccnc1[N+](=O)[O-])NCCO` as the compound, how does the Potency read?
Answer: Its Potency is “inactive”.

Question: With `CCOC(=O)/C=C/C(=O)OCC` as the compound, how does the Potency read?
Answer: The Potency was “inactive”.

Question: Which Potency does the source give for `O=C(CCCN1CC=C(n2c(=O)[nH]c3ccccc32)CC1)c1ccc(F)cc1` here?
Answer: Its Potency is “inactive”.

Question: Which Potency does the source give for `C[C@H]1c2cccc(O)c2C(O)=C2C(=O)[C@]3(O)C(O)=C(C(N)=O)C(=O)[C@@H](N(C)C)[C@@H]3[C@@H](O)[C@@H]21` here?
Answer: Its Potency is “inactive”.

Question: With `O=[N+]([O-])c1cc(C2CCCCC2)c(O)c([N+](=O)[O-])c1` as the compound, how does the Potency read?
Answer: The Potency was “inactive”.

Question: With `Cc1cccc(N(C)C(=S)Oc2ccc3c(c2)CCC3)c1` as the compound, how does the Potency read?
Answer: Its Potency is “inactive”.

Question: With `NNC(=O)CP(=O)(c1ccccc1)c1ccccc1` as the compound, how does the Potency read?
Answer: Its Potency is “inactive”.

Question: With `CCC(=O)C1CC(C(C)C)CC=C1C` (stereo not given) as the compound, how does the Potency read?
Answer: The Potency was “inactive”.

Question: Which Potency does the source give for `Cc1ccccc1N=C(N)Nc1ccccc1C` here?
Answer: The Potency was “inactive”.

Question: With `NC(=O)c1ccncc1` as the compound, how does the Potency read?
Answer: The Potency was “inactive”.

Question: With `CCCCOc1ccc(OCCCN2CCOCC2)cc1` as the compound, how does the Potency read?
Answer: The Potency was “inactive”.
